Compounds with a hit are over-represented: about 1.8% of the library has one in this group of screens.
Myeloid diff MLP – promotes myeloid progenitor differentiation. ER-HoxA9 myeloid progenitors, lysozyme-GFP differentiation, flow cytometry. calls only at 10 µM. actives 1% (n = 360,000). AID 624256;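 active = normalized GFP-positive differentiation at or above the plate's own cutoff, the solvent-only control mean plus 3 SD; inconclusive = no clear call, values can overlap the other calls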;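 note: cells exposed to compound for four days before flow analysis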
Exocytosis inh – lytic granule exocytosis inhibition | AID 651702 | inhibition, % at 10 µM | TALL-104 LAMP-1 surface exposure, flow cytometry; cells stimulated with thapsigargin and PMA | actives 0.66% (n = 360,000);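 active = inhibition above about 55%, limit read from the data; inconclusive = no clear call, values can overlap the other calls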
ABCB6 inh 2 – human ABCB6 transporter inhibition | actives 0.19% (n = 360,000) | fluorescence ratio to DMSO, % at 10 µM | Q9NP58 | AID 602162 | K562-ABCB6 porphyrin accumulation, flow cytometry, 1 h; stronger effect = lower value;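 active = fluorescence ratio to DMSO below 75%, the collection mean minus 3 SD; inconclusive = too few cells collected in the well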;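 note: signal is porphyrin accumulated inside mitochondria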
Granule exo CP1 – blocks lytic granule exocytosis; inhibition, % at 10 µM; TALL-104 cells, LAMP-1 externalization, flow cytometry; stimulated with PMA plus thapsigargin; actives 11% (n = 1,500); shares compounds with Exocytosis inh; AID 651954; in the data active = inhibition above about 60%
Large screens that a line does not name were inactive (follow-up assays come after a bar, where shown).

Cc1cc(C)cc(N(C(=O)Cc2cccs2)C(C(=O)NC2CCCC2)c2ccc(C)o2)c1 (stereo unspecified)	none
O=C(Cc1ccccc1)Nc1cc([N+](=O)[O-])ccc1N1CCOCC1	none
Cc1ccc(SC[C@H](c2ccccc2)N2CCN(CCc3ccccc3)CCC2=O)cc1	Exocytosis inh 59 | Granule exo CP1 inactive
Cc1ccc(S(=O)(=O)N2CCN(C(=O)C3CCCO3)CC2)cc1 (stereo unspecified)	none
COc1ccc(OC)c(S(=O)(=O)NCc2cccnc2)c1	none
Cc1cc(CNC[C@H]2O[C@@H](n3cnc4c(N)ncnc43)[C@H](O)[C@@H]2O)no1	none
COc1ccc(OC)c(C2=Nn3c(nnc3C3CCCCC3)SC2)c1	Exocytosis inh 72.6 | Granule exo CP1 inactive
COc1ccc(/C=N/NC(=O)c2cccnc2)cc1COc1ccc(NC(C)=O)cc1	none
NNC(=O)Cc1csc(-c2ccccc2)n1	none
C=CCC(=O)N(CC)CC1CCCN(CCc2cccc(F)c2)C1 (stereo unspecified)	none
CC1(C)OC(=O)C(=Cc2ccc(-c3ccc(Cl)c(C(=O)O)c3)o2)C(=O)O1	none
Cc1ccc2nc(-c3ccc(N4C(=O)CC(N5CCN(CCO)CC5)C4=O)cc3)sc2c1 (stereo unspecified)	Exocytosis inh 66 | Granule exo CP1 62
COCCNC(=O)C1CCCN(C(=O)c2cc(-c3ccccc3)cs2)CC1 (stereo unspecified)	none
COc1ccc(OC)c(N(CC(=O)NCCSCc2ccco2)S(=O)(=O)c2ccccc2)c1	Exocytosis inh 85.3 | Granule exo CP1 inactive
CC1(C(=O)NCCCN2CCCC2=O)CCN1CCc1ccccc1 (stereo unspecified)	none
COc1ccc(/C=C/C(=O)Nc2ccc(OC)cc2[N+](=O)[O-])cc1	none
CC1(C(=O)NS(=O)(=O)c2cccc(Cl)c2)CCN1C(=O)CCc1ccc(Cl)cc1Cl (stereo unspecified)	none
Cc1cc(C(=O)Nc2ccncc2)ccc1[N+](=O)[O-]	none
CSc1nc2nc(C)c(C/C=C/c3ccccc3)c(=O)n2[nH]1	none
Cc1ccc(N2C(=O)CC(Sc3cccs3)C2=O)cc1 (stereo unspecified)	Exocytosis inh 86 | Granule exo CP1 inactive
CCc1cc2ccccc2nc1SCC(=O)NC1CCCC1	Exocytosis inh 79 | Granule exo CP1 inactive
O=[N+]([O-])c1ccc(C=CC=Cc2ccccc2)cc1	none
Cc1ccc(N2C(=O)C3C4C=CC(CNC(=S)N5CCN(c6ccccc6)CC5)(O4)C3C2=O)cc1 (stereo unspecified)	none
O=C(COc1ccc(F)c(Cl)c1)Nc1ccc(N2CCOCC2)cc1	Myeloid diff MLP inconclusive
O=c1cc(-c2ccccc2Cl)oc2c(NS(=O)(=O)c3cc(Cl)cc(Cl)c3O)ccc(O)c12	none
Cc1cccc(-c2noc(CNC(=O)c3ccc4c(c3)OCO4)n2)c1	Exocytosis inh 56 | Granule exo CP1 inactive
Cc1cccc(N2C(=O)CC(Sc3nnc(C)s3)C2=O)c1 (stereo unspecified)	Exocytosis inh 67 | Granule exo CP1 inactive
COc1ccc(NS(=O)(=O)c2ccc(C)c(C(=O)NCCCn3ccnc3)c2)cc1	none
CCc1nc2ccc(C(=O)NC3CCN(Cc4ccccc4)CC3)cn2c1N(C)Cc1cc2ccccc2s1	Exocytosis inh 59.4 | Granule exo CP1 65.3
CCN(C(=O)COC(=O)c1ccc(N2C(=O)c3ccccc3C2=O)cc1)C1CCS(=O)(=O)C1 (stereo unspecified)	none
CCN1CCN(CCNC(=O)c2ccc(/C=C3/Sc4ccccc4N(Cc4cccc(Cl)c4)C3=O)cc2)CC1	Exocytosis inh 78.9 | Granule exo CP1 inactive
CCOc1ccccc1N(CC(=O)NCCSCc1ccco1)S(=O)(=O)c1ccccc1	none
CC1(C(=O)NS(=O)(=O)c2ccc(F)cc2F)CCN1C(=O)Cc1ccc(Cl)cc1Cl (stereo unspecified)	none
COc1ccc(C(=O)N=C2SC3CS(=O)(=O)CC3N2Cc2ccc(OC)c(OC)c2)cc1 (stereo unspecified)	none
OC(c1ccc(Cl)c(Cl)c1)c1ncc(-c2ccccc2F)[nH]1 (stereo unspecified)	none
COc1ccc(NC(=O)c2csc(Cc3ccc(Cl)cc3)n2)cc1	none
CC(=O)N1c2ccc(S(=O)(=O)NCCc3ccccc3)cc2CC1C (stereo unspecified)	none
CCc1ccc(/C=C2/Sc3ccccc3N(CC(=O)NCCCN3CCOCC3)C2=O)cc1	Exocytosis inh 66.4 | Granule exo CP1 62.7
CC(C)(C)n1nnnc1C(c1cccs1)N(Cc1ccccc1)Cc1ccco1 (stereo unspecified)	Exocytosis inh 77.9 | Granule exo CP1 inactive
NC(=O)c1nnsc1-c1ccco1	none
